Measurements from PubChem BioAssay.
Inconclusive results are not listed. Activity calls are given as the source filed them.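 Rule for the calls, unless noted: active = normalized viability below 100% at a tested concentration; inactive = the rest.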

Columns and labels:
[1] = growth inhibition of DIPG glioma cells, dose response, cell-based, SU-DIPG-XVII, MIPE5.0, CellTiter-Glo, qHTS (AID 1347060; cut-off not given, nearly all actives have AC50 up to about 26 µM;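 for AC50: cells exposed to compound for 48 hours before viability readout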); conditions: SU-DIPG-XVII viability, CellTiter-Glo ATP luminescence
[2] = growth inhibition of DIPG glioma cells, dose response, cell-based, SU-DIPG-XIII, MIPE4.0, CellTiter-Glo, qHTS (AID 1347061; cut-off not given, nearly all actives have AC50 up to about 37 µM;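 note: cells exposed to compound for 48 hours before readout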); conditions: SU-DIPG-XIII viability, CellTiter-Glo ATP luminescence
[3] = growth inhibition of DIPG glioma cells, dose response, cell-based, JHH-DIPG-1, MIPE4.0, CellTiter-Glo, qHTS (AID 1347062; cut-off not given, nearly all actives have AC50 up to about 27 µM;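 for AC50: cells exposed to compound for two days before readout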); conditions: JHH-DIPG-1 viability, CellTiter-Glo ATP luminescence
[4] = growth inhibition of DIPG glioma cells, dose response, cell-based, SU-DIPG-IV, MIPE4.0, CellTiter-Glo, qHTS (AID 1347063; cut-off not given, nearly all actives have AC50 up to about 30 µM;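 note: compound exposure lasted 48 hours before the viability readout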); conditions: SU-DIPG-IV viability, CellTiter-Glo ATP luminescence
[5] = growth inhibition of DIPG glioma cells, dose response, cell-based, SU-DIPG-XIII, MIPE5.0, CellTiter-Glo, qHTS (AID 1347064; cut-off not given, nearly all actives have AC50 up to about 23 µM;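 for AC50: cells exposed to compound for 48 hours before the viability read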); conditions: SU-DIPG-XIII viability, CellTiter-Glo ATP luminescence
[6] = viability loss in pontine glioma line – cell-based, SU-DIPG-XXV, MIPE5.0, CellTiter-Glo, qHTS, dose response (AID 1347065; cut-off not given, nearly all actives have AC50 up to about 26 µM;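 note: cells exposed to compound for 48 hours before ATP readout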); conditions: CellTiter-Glo ATP luminescence
[7] = SU-DIPG-XXV glioma cell viability, MIPE5.0 library, qHTS (AID 1347068; cut-off not given, nearly all actives have IC50 up to about 30 µM)
[8] = modifiers of HSF1 nuclear foci, imaging, Selleck Cancer Library (AID 1347162; in the data active = plate-normalised HSF1 focus index below about 0.46); conditions: human cells, at 10 µM; SSMD: measured here: HSF1 foci SSMD mean; cell count: measured here: cell number; plate-normalised HSF1 focus index: stronger effect = lower value
[9] = sensitizers of A549 cells to miR-34 induction, primary screen, imaging, A549 dox-inducible miR-34, nuclei and caspase counts (AID 1347080;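 active = compounds whose cell count with miR-34 switched on is under 0.7 times the count with it off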); conditions: A549 miR-34 inducible, Hoechst nuclei count, 48 h
[10] = survival rescue of mitochondrial mutant cells in low glucose, primary screen, MELAS cybrids, Rieske KO mouse fibroblasts, CellTiter-Glo (AID 1508586;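 active = mean z-score across replicates of 1.96 or higher in either the MELAS or the Rieske mutant cell line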;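 note: z relative to plate mean and SD of compound and empty wells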)
[11] = ovarian cancer cell viability with rucaparib, profiling panel, oncology-focused library, rucaparib conditional (AID 1508598); conditions: patient-derived ovarian cancer cells, CellTiter-Glo viability, 144 h, stronger effect = lower value
[12] = SU-DIPG-VI glioma cell viability, MIPE4.0 library, CellTiter-Glo luminescence, qHTS (AID 1347066; cut-off not given, nearly all actives have AC50 up to about 30 µM;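 note: cells exposed to compound for 48 hours before readout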); conditions: CellTiter-Glo ATP luminescence
[13] = JHH-DIPG-1 glioma cell viability, MIPE5.0 library, CellTiter-Glo luminescence, qHTS (AID 1347067; cut-off not given, nearly all actives have AC50 up to about 26 µM;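 note: cells exposed to compound for 48 hours before readout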); conditions: JHH-DIPG-1 glioma viability, CellTiter-Glo ATP luminescence
[14] = stronger effect = lower value, cell number ratio, induced over uninduced
[15] = measured here: relative caspase fold change +Dox/-Dox
[16] = measured here: total cells with miR-34 induction, stronger effect = lower value
[17] = measured here: total cells without miR-34 induction

COc1ccc2c3n(c(=NC(=O)c4cccnc4)nc2c1OC)CCN3
-0.125: SSMD [8]
7610: cell count [8]
inactive: outcome [7] | plate-normalised HSF1 focus index [8] 0.991
active: AC50 [1] 1.05 µM | AC50 [2] 13.2 µM | AC50 [3] 8.33 µM | AC50 [4] 1.05 µM | AC50 [5] 0.742 µM | AC50 [6] 0.59 µM

COC(=O)Nc1ccc(-c2nc(N3CCOCC3)c3cnn(C4CCN(C(=O)OC)CC4)c3n2)cc1
0.692: fold change [9, 15]
1.11: SSMD [8]
active: AC50 [1] 1.86 µM | AC50 [2] 0.0662 µM | AC50 [3] 0.187 µM | AC50 [4] 1.32 µM | AC50 [5] 2.63 µM | AC50 [6] 0.417 µM | z-score ([10]; MELAS cybrid survival, CellTiter-Glo 48 h, stronger effect = higher value) 4.37 | viability ([11]; at 0.000305 µM, OCI-P5x cells, with rucaparib 20 µM, 100% = cells with rucaparib alone) 94.1% | viability ([11]; at 0.000305 µM, OCI-P5x cells, without rucaparib) 90.5% | viability ([11]; at 0.00122 µM, OCI-P5x cells, without rucaparib) 93.1% | viability ([11]; at 0.0781 µM, OCI-P5x cells, with rucaparib 20 µM, 100% = cells with rucaparib alone) 97% | viability ([11]; at 1.25 µM, OCI-P5x cells, with rucaparib 20 µM, 100% = cells with rucaparib alone) 83.4% | viability ([11]; at 5 µM, OCI-P5x cells, with rucaparib 20 µM, 100% = cells with rucaparib alone) 70.5% | viability ([11]; at 5 µM, OCI-P5x cells, without rucaparib) 99.3%
2340: cell count [9, 17]
0.522: z-score ([10]; Rieske KO mouse fibroblast survival, CellTiter-Glo 72 h)
inactive: fold change [9, 14] 1.03 | plate-normalised HSF1 focus index [8] 1.06 | viability ([11]; at 0.000305 µM, OCI-C5x cells, with rucaparib 10 µM, 100% = cells with rucaparib alone) 108% | viability ([11]; at 0.000305 µM, OCI-C5x cells, without rucaparib) 105% | viability ([11]; at 0.00122 µM, OCI-C5x cells, with rucaparib 10 µM, 100% = cells with rucaparib alone) 127% | viability ([11]; at 0.00122 µM, OCI-C5x cells, without rucaparib) 108% | viability ([11]; at 0.00122 µM, OCI-P5x cells, with rucaparib 20 µM, 100% = cells with rucaparib alone) 104% | viability ([11]; at 0.00488 µM, OCI-C5x cells, with rucaparib 10 µM, 100% = cells with rucaparib alone) 109% | viability ([11]; at 0.00488 µM, OCI-C5x cells, without rucaparib) 108% | viability ([11]; at 0.00488 µM, OCI-P5x cells, with rucaparib 20 µM, 100% = cells with rucaparib alone) 101% | viability ([11]; at 0.00488 µM, OCI-P5x cells, without rucaparib) 102% | viability ([11]; at 0.0195 µM, OCI-C5x cells, with rucaparib 10 µM, 100% = cells with rucaparib alone) 118% | viability ([11]; at 0.0195 µM, OCI-C5x cells, without rucaparib) 117% | viability ([11]; at 0.0195 µM, OCI-P5x cells, with rucaparib 20 µM, 100% = cells with rucaparib alone) 106% | viability ([11]; at 0.0195 µM, OCI-P5x cells, without rucaparib) 104% | viability ([11]; at 0.0781 µM, OCI-C5x cells, with rucaparib 10 µM, 100% = cells with rucaparib alone) 115% | viability ([11]; at 0.0781 µM, OCI-C5x cells, without rucaparib) 112% | viability ([11]; at 0.0781 µM, OCI-P5x cells, without rucaparib) 101% | viability ([11]; at 0.313 µM, OCI-C5x cells, with rucaparib 10 µM, 100% = cells with rucaparib alone) 100% | viability ([11]; at 0.313 µM, OCI-C5x cells, without rucaparib) 114% | viability ([11]; at 0.313 µM, OCI-P5x cells, with rucaparib 20 µM, 100% = cells with rucaparib alone) 101% | viability ([11]; at 0.313 µM, OCI-P5x cells, without rucaparib) 106% | viability ([11]; at 1.25 µM, OCI-C5x cells, with rucaparib 10 µM, 100% = cells with rucaparib alone) 119% | viability ([11]; at 1.25 µM, OCI-C5x cells, without rucaparib) 116% | viability ([11]; at 1.25 µM, OCI-P5x cells, without rucaparib) 103% | viability ([11]; at 5 µM, OCI-C5x cells, with rucaparib 10 µM, 100% = cells with rucaparib alone) 126% | viability ([11]; at 5 µM, OCI-C5x cells, without rucaparib) 120%
2420: cell count [9, 16]
6960: cell count [8]

Clc1ccc2c(N3CCN(CCCN4CCN(c5ccnc6cc(Cl)ccc56)CC4)CC3)ccnc2c1
1.67: fold change [9, 15]
inactive: outcome [1] | outcome [2] | outcome [3] | outcome [4] | outcome [5] | outcome [12] | outcome [13] | outcome [7] | fold change [9, 14] 0.978
8600: cell count [9, 16]
8790: cell count [9, 17]

Cc1ccc(C(=O)Nc2cccc(C(F)(F)F)c2)cc1-c1ccc2nc(NCCN3CCOCC3)ncc2c1
active: AC50 [1] 2.35 µM | AC50 [2] 6.62 µM | AC50 [3] 6.62 µM | AC50 [4] 4.69 µM | AC50 [5] 3.72 µM | AC50 [6] 2.09 µM | AC50 [13] 2.95 µM

c1cc(OCCN2CCCCC2)cc(-c2n[nH]c3ccc(-c4ncn[nH]4)cc23)c1
inactive: outcome [1] | outcome [2] | outcome [3] | outcome [4] | outcome [5] | outcome [12] | outcome [13] | outcome [7]
